Measured values reported in PubChem BioAssay (NCI).
The panel holds about 79,000 compounds, 15% with a hit somewhere; the sample as a whole holds those more often. Activity calls are given as the source filed them. No stated cut-off is given here; in the data, active means growth inhibition above about 70%; inactive means the rest.

Assays:
[1] = NCI Yeast Anticancer Drug Screen. Data for the rad52 strain (AID 147);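 further: 0% = growth of vehicle-treated control cultures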; conditions: S. cerevisiae rad52 mutant growth inhibition, active compounds read high
Summary of the method: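 The repair-mutant yeast strain was incubated with compounds, then growth was read and inhibition derived relative to vehicle.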

[2] = NCI Yeast Anticancer Drug Screen. Data for the wt1 strain (AID 149);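 further: 0% = growth of vehicle-treated wt1 cultures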; conditions: S. cerevisiae wt1 strain (SPY 50644) growth inhibition, active compounds read high
Summary of the method: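 Each compound is tested on wt1 yeast and the loss of growth versus vehicle gives the inhibition value.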

[3] = NCI Yeast Anticancer Drug Screen. Data for the rad50EPP+ strain (AID 151);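 further: 0% = growth of vehicle-treated control cultures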; conditions: S. cerevisiae rad50 mutant strain, active compounds read high
Summary of the method: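 Vehicle-normalised growth inhibition; rad50EPP+ yeast strain, altered in DNA damage repair, compound-treated.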

[4] = NCI Yeast Anticancer Drug Screen. Data for the mgt1 strain (AID 153); conditions: S. cerevisiae mgt1 mutant growth inhibition, active compounds read high
Summary of the method: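 Vehicle-normalized growth inhibition is determined in mgt1 yeast, a strain selected for a defined alteration in DNA repair or cell cycle control.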

[5] = NCI Yeast Anticancer Drug Screen. Data for the rad50 strain (AID 155);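 further: 0% = growth of vehicle-only cultures of the same strain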; conditions: S. cerevisiae rad50 strain growth inhibition, active compounds read high
Summary of the method: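 Vehicle-treated cultures provide the reference for the growth inhibition reported for compound-exposed, repair-deficient yeast.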

[6] = NCI Yeast Anticancer Drug Screen. Data for the mec2-1 strain (AID 157); conditions: S. cerevisiae mec2-1 strain, active compounds read high
Summary of the method: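 Mutant yeast (mec2-1) grown with compound; growth inhibition relative to vehicle control reported.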

[7] = NCI Yeast Anticancer Drug Screen. Data for the rad14 strain (AID 159);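 further: 0% = growth of vehicle-treated control cultures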; conditions: S. cerevisiae rad14 strain growth inhibition, active compounds read high
Summary of the method: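 Inhibition of growth is reported for a repair-deficient yeast mutant following compound treatment, calculated relative to cultures that received vehicle.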

[8] = NCI Yeast Anticancer Drug Screen. Data for the sgs1 mgt1 strain (AID 161);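 further: 0% = growth of cultures given vehicle only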; conditions: S. cerevisiae sgs1 mgt1 strain, active compounds read high
Summary of the method: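 Growth of a repair-deficient yeast mutant was monitored after compound treatment and expressed as inhibition relative to vehicle-treated cultures.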

[9] = NCI Yeast Anticancer Drug Screen. Data for the CLN2oe strain (AID 163);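 further: 0% = growth of vehicle-only control cultures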; conditions: S. cerevisiae CLN2oe strain, active compounds read high
Summary of the method: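 Compounds are applied to yeast harbouring a defined cell-cycle control change; reduced growth compared with vehicle-treated controls gives the value.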

[10] = NCI Yeast Anticancer Drug Screen. Data for the cln2 rad14 strain (AID 165);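 further: 0% = growth equal to vehicle treated cultures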; conditions: S. cerevisiae cln2 rad14 strain, active compounds read high
Summary of the method: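 Readout is yeast growth inhibition versus vehicle-treated controls, using a strain with cln2 and rad14 alterations exposed to compound.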

[11] = NCI Yeast Anticancer Drug Screen. Data for the bub3 strain (AID 167); conditions: S. cerevisiae bub3 mutant strain, active compounds read high
Summary of the method: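 Mutant yeast screening strain plus compound; vehicle-treated cultures serve as the 0% inhibition reference.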

[12] = NCI Yeast Anticancer Drug Screen. Data for the wt2 strain (AID 169); conditions: S. cerevisiae wt2 strain growth inhibition, active compounds read high
Summary of the method: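 Against vehicle-treated controls, the growth of yeast exposed to each compound was compared, and the inhibition was recorded.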

[13] = NCI Yeast Anticancer Drug Screen. Data for the mlh1 strain (AID 171);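 further: 0% = growth of vehicle-treated control cultures of the same strain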; conditions: S. cerevisiae mlh1 strain growth inhibition, active compounds read high
Summary of the method: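 Measured: yeast growth. Reference: vehicle-treated controls. Organism: strain with a defined alteration affecting DNA damage repair or cell cycle control, treated with compound.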

[14] = NCI Yeast Anticancer Drug Screen. Data for the sgs1 strain (AID 173);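 further: 0% = growth of vehicle-only control cultures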; conditions: S. cerevisiae sgs1 mutant, active compounds read high
Summary of the method: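 Each compound was added to cultures of the altered yeast strain. Growth was recorded, and inhibition was derived by comparison with vehicle controls.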

[15] = NCI Yeast Anticancer Drug Screen. Data for the mlh1 rad18 strain (AID 175); conditions: S. cerevisiae mlh1 rad18 strain growth inhibition, active compounds read high
Summary of the method: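 Genetically defined yeast (DNA repair-deficient) exposed to compounds; growth inhibition determined relative to vehicle.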

[16] = NCI Yeast Anticancer Drug Screen. Data for the rad18 strain (AID 177); conditions: S. cerevisiae rad18 mutant growth inhibition, active compounds read high
Summary of the method: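 Vehicle-treated cultures served as the baseline for scoring compound-induced growth inhibition in DNA-repair-mutant yeast.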

[17] = at 5.0 µM (retest, dose inferred, filed as 0.5)
[18] = at 50.0 µM (retest, dose inferred, filed as 5.0)

Measured: growth inhibition

Cc1cc2c(cc1C(=O)CCC(=O)O)CC1(C2)Cc2cc(C)c(C(=O)CCC(=O)O)cc2C1
inactive: [1]; at 1.2 µM 3% | [1]; at 3.7 µM 6% | [1]; at 11.0 µM 11% | [1]; at 33.0 µM 25% | [1]; at 100.0 µM 47% | [2]; at 1.2 µM 3% | [2]; at 3.7 µM 4% | [2]; at 11.0 µM 12% | [2]; at 33.0 µM 21% | [2]; at 100.0 µM 35% | [3]; at 1.2 µM 1% | [3]; at 3.7 µM 0% | [3]; at 11.0 µM 8% | [3]; at 33.0 µM 15% | [3]; at 100.0 µM 30% | [4]; at 1.2 µM 2% | [4]; at 3.7 µM 6% | [4]; at 11.0 µM 12% | [4]; at 33.0 µM 36% | [4]; at 100.0 µM 42% | [5]; at 1.2 µM 3% | [5]; at 3.7 µM 2% | [5]; [17] 13% | [5]; at 11.0 µM 9% | [5]; at 33.0 µM 21% | [5]; [18] 36% | [5]; at 50.0 µM 56.5% | [5]; at 100.0 µM 42% | [6]; at 1.2 µM -2% | [6]; at 3.7 µM 1% | [6]; [17] -4% | [6]; at 11.0 µM 12% | [6]; at 33.0 µM 26% | [6]; [18] 14% | [6]; at 50.0 µM 31.5% | [6]; at 100.0 µM 56% | [7]; at 1.2 µM -1% | [7]; at 3.7 µM 2% | [7]; at 11.0 µM 8% | [7]; at 33.0 µM 22% | [7]; at 100.0 µM 44% | [8]; [17] -4% | [8]; [18] 29% | [8]; at 50.0 µM 49.9% | [9]; at 1.2 µM -5% | [9]; at 3.7 µM 2% | [9]; at 11.0 µM 14% | [9]; at 33.0 µM 27% | [9]; at 100.0 µM 41% | [10]; [17] 16% | [10]; [18] 47% | [10]; at 50.0 µM 38.4% | [11]; at 1.2 µM -4% | [11]; at 3.7 µM 0% | [11]; [17] 13% | [11]; at 11.0 µM 9% | [11]; at 33.0 µM 17% | [11]; [18] 62% | [11]; at 50.0 µM 54.8% | [11]; at 100.0 µM 54% | [12]; at 1.2 µM 0% | [12]; at 3.7 µM 2% | [12]; at 11.0 µM 10% | [12]; at 33.0 µM 26% | [12]; at 100.0 µM 46% | [13]; at 1.2 µM 5% | [13]; at 3.7 µM 5% | [13]; at 11.0 µM 14% | [13]; at 33.0 µM 27% | [13]; at 100.0 µM 50% | [14]; at 1.2 µM 2% | [14]; at 3.7 µM 7% | [14]; at 11.0 µM 14% | [14]; at 33.0 µM 33% | [14]; at 100.0 µM 69% | [15]; [17] -1% | [15]; at 50.0 µM 67.8% | [16]; at 1.2 µM 1% | [16]; at 3.7 µM 1% | [16]; at 11.0 µM -3% | [16]; at 33.0 µM 22% | [16]; at 100.0 µM 63%
active: [15]; [18] 70%
